Measured values as given in ChEMBL document CHEMBL4513216, “Probing the Open Global Health Chemical Diversity Library for Multistage-Active Starting Points for Next-Generation Antimalarials” (ACS Infect Dis, 2020).
Screen size: about 69,000 compounds; about 8,600 (12%) showed an effect of 50% or more. What follows is part of a selection rich in strong results, with near analogues and random picks from the rest.

What follows are compounds tested on Plasmodium berghei (assay: Screen against P. berghei liver stage (PbLuc), transformed with Luciferase, at 10uM). Conditions: tested at 10 uM.
Type: functional, HepG2

Compound	INHIBITION [%]
COc1cccc(OC2CN(C(=O)Cn3nc4ccccc4n3)C2)c1	28.7
O=C1O[C@@H]2CN(Cc3cc4ccccc4s3)C[C@@H]2N1Cc1ccccn1	36.5
COc1cccc(-n2nnc(C(=O)N3CCOC(C)C3)c2C)c1 (stereo not given)	14.05
COc1ccc(C2Nc3ccccc3C3=NCCCN32)cc1OC (stereo not given)	54
O=C(c1ccncc1)N1CCCC1C1CCN(Cc2ccccc2)CC1 (stereo not given)	51.1
Cc1nc(Nc2ccccn2)cc(C2CCCN2Cc2ncc[nH]2)n1 (stereo not given)	50.1
COCC1CN(C(=O)CNC(C)=O)Cc2ncnn2C1 (stereo not given)	6.8
O=c1n(CCNCc2ccc(-c3ccccc3)cc2)nc2ccccn12	35.7
COc1ccc(CCCC(=O)N2C[C@H](C3CC3)[C@@H](N(C)C)C2)cc1	6.28
CC(=O)NCC(=O)NC1CCc2nccn2C1 (stereo not given)	40.6
O=C(Cn1cc(Cl)cn1)N1CCNC1=O	45.9
CC(C)(C)n1ncc2c(=O)n(CC(=O)NCc3ccco3)cnc21	-28.5
CCCS(=O)(=O)N1CCC(c2ccc(OC)cc2)CC1	67.8
O=C(c1ccnc(N2CCOC(C(F)(F)F)C2)c1)N1CCOCC1 (stereo not given)	12.7
Cc1nn(C)c(C)c1C1COCCN1C(=O)CC(C)(C)C (stereo not given)	62.2
O=C1CC(c2ccsc2)c2cnn(C3CCCC3)c2N1 (stereo not given)	6.09
NC(=O)CN(Cc1ccc(Br)cc1)C(=O)c1cnccn1	4.22
CC1CN(Cc2cccc(C#N)c2)CCN1c1ccc2nncn2n1 (stereo not given)	53.5
CN(Cc1nnc(C2CC2)n1C)C(=O)c1ccnc(OC2CCC2)c1	-13.4
CCc1nnsc1C(=O)NCCc1nnc2n1CCC2	14.3
NCCc1nc(N[C@@H](CO)c2ccccc2)c2ccccc2n1	31.9
CN1CC(Oc2ccccc2)=NC(SCC(=O)c2ccccc2)=N1	1.98
COc1ccccc1C(=O)Nc1ccc(OC2CCN(C)CC2)cc1	-25.6
CN(c1nccc(-c2cnc3sc(Cl)cn3c2=O)n1)C1CCCCC1	38.2
Cc1csc(NC(=O)[C@@H]2C[C@H]3[C@H](CCN3c3ncccn3)O2)n1	-16.2
CC(=O)N1CCO[C@@H]2CN(C(=O)NCc3ccccc3)CC[C@@H]2C1	51.2
Cc1cccc(OCCCN2CCC(N(C)Cc3noc(C)n3)C2)c1 (stereo not given)	1.75
CN(C)CCN(Cc1cccc(C(F)(F)F)c1)C(=O)c1cc[nH]n1	22.4
c1cc(-c2ccc3nc(C4CCN(CC5CC5)CC4)nn3c2)ccn1	47.9
Cc1cc2n(n1)CC(CNCc1cc(C)on1)CN2 (stereo not given)	26.8
